For 13 compounds, z-score and composite z-score results are on record in PubChem BioAssay.

Test [1] can be described thus: HepG2 liver cancer cell viability effects, profiling panel, resazurin fluorescence, 24 h, PK04 Diversity Set (AID 1172). Further: test concentration not given here. The following applies: higher = more signal. (In general: Alamar Blue is a resazurin reagent that responds to reducing activity.)
Test [2] can be described thus: basal S. cerevisiae growth modulation, no modifier, primary screen, OD600, strain BY4716, 24 h, basal condition (AID 1173). To be noted: OD600, 24 h, higher = more signal, called active from +8 up or from −8 down.
The nature of test [3]: MM1S myeloma cell viability, profiling panel, resazurin fluorescence, basal, 24 h, PK04 Diversity Set (AID 1174).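 Further: MM1S multiple myeloma cell line; test concentration not given here.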 The following applies: higher = more signal, called active from +8 up or from −8 down.
The target in test [4] is Dihydroorotate dehydrogenase (quinone), mitochondrial (Plasmodium falciparum (isolate 3D7)) (UniProt Q08210). The test can be described thus: PfDHODH enzyme inhibitors, primary screen, biochemical, C-terminal His tag, absorbance 600 nm (AID 1175).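 Further: recombinant parasite enzyme with a five histidine tag at its C terminus; test concentration not given here.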 The following applies: DCIP absorbance 600 nm, higher = more signal, called active from +8 up or from −8 down.
Sequence of Dihydroorotate dehydrogenase (quinone), mitochondrial (Plasmodium falciparum (isolate 3D7)) (Q08210 whole entry, looked up): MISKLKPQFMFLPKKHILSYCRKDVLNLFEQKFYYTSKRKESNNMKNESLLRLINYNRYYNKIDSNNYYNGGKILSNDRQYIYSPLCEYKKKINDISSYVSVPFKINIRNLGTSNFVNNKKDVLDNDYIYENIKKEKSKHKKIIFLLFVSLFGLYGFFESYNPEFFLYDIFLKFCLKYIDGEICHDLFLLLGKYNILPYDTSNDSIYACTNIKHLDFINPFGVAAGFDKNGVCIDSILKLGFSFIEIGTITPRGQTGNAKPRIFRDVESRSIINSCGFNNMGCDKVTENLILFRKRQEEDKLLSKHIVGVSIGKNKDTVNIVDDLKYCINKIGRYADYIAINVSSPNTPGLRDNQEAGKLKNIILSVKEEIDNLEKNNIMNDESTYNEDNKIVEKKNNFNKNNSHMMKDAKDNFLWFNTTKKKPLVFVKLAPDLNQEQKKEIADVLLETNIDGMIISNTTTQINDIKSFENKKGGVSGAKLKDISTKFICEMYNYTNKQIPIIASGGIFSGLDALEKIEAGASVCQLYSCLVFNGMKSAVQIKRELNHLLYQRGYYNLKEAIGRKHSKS
Test [5] is described as follows: P. aeruginosa biofilm formation inhibitors, primary screen, strain PAO1, LB-PBS medium, absorbance 600 nm (AID 1176). Further: test concentration not given here. The following applies: P. aeruginosa PAO1 growth/biofilm, A600, 12 h; higher = more signal.
Test [6] is described as follows: S. cerevisiae RM11-1a growth modifiers, primary screen, strain RM11-1a, OD600, basal, 24 h (AID 1177).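 Further: cultures grown under basal conditions with no added stressor; test concentration not given here.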 The following applies: OD600, 24 h, higher = more signal, called active from +8 up or from −8 down.
Test [7] can be described thus: E. coli acrAB mutant growth effects, primary screen, E. coli filamentation inducers, strain DRC39, OD650, 24 h (AID 1178).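 Further: growth measured as culture turbidity by optical density at 650 nm; test concentration not given here.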 To be noted: higher = more signal, called active from +8 up or from −8 down.
Test [8] is described as follows: E. coli acrAB mutant growth effects, primary screen, E. coli filamentation inducers, strain DRC39, OD650, 48 h (AID 1179).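 Further: screen aims at cell division blockers that make cells filament.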 The following applies: E. coli DRC39 delta-acrAB growth, higher = more signal, called active from +8 up or from −8 down.
Test [9] can be described thus: RPMI8226 myeloma cell viability, profiling panel, resazurin fluorescence, basal, 24 h, PK04 Diversity Set (AID 1180).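 Further: RPMI8826 multiple myeloma cell line at 5000 cells per well; test concentration not given here.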 The following applies: higher = more signal.
Test [10] addresses E3 ubiquitin-protein ligase XIAP (Homo sapiens) (UniProt P98170). In words: XIAP binders, primary screen, biophysical, small-molecule microarray, fluorescence 635 nm (AID 1181).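 Further: score merges 667 nm emission and signal to noise over triplicate slides.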 To be noted: small-molecule microarray binding, higher = more signal.

Calls of active or inactive are those of the source. Unless noted, how the calls were made is not given here.

Sequence of E3 ubiquitin-protein ligase XIAP (Homo sapiens) (P98170 whole entry, looked up): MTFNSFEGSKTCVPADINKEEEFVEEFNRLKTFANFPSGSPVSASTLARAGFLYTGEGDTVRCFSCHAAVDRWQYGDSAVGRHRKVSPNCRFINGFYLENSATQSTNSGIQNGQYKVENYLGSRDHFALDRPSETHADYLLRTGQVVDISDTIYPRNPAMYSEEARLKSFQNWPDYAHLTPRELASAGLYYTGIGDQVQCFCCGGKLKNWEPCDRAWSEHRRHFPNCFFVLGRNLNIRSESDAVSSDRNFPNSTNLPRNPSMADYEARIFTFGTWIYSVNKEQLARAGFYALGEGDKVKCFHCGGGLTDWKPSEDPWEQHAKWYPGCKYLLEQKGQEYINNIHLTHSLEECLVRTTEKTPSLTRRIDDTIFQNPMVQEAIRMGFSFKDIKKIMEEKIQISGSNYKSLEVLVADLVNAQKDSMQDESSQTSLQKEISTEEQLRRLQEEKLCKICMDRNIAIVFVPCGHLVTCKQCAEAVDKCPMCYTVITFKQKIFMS

Consider `CC(C)=CCCC(C)=CCON=C1[C@H]2CCn3c(=O)n(Cc4cc5c(cc4Cl)OCO5)c(=O)n3[C@H]2[C@H](O)[C@@H]2O[C@H]12`, for which the z-score in test [1] is -0.594; in [2], -0.696 (inactive); in [3] it was -0.738 (inactive); in test [5], -0.471 (inactive); in test [6], -0.537 (inactive); in [7], -0.464 (inactive). Besides, the results for the z-score in test [8] and in [9] were -0.72 (inactive) and -0.357, respectively. In addition, the composite z-score was 0.207 (inactive) in [4] and -0.224 in [10].

For the compound `COC(=O)[C@@]1(Cc2ccccc2)[C@H]2c3cc(C(=O)N4CCCC4)n(Cc4ccccn4)c3C[C@H]2CN1C(=O)c1ccccc1`, the z-score in [1] was -1.17; in [2], 1.32 (inactive); in test [3], -1.45 (inactive); in [5] it was 1.79 (inactive); in test [6], 0.957 (inactive); in test [7], -0.452 (inactive). Further, the z-score in [8] is -0.551 (inactive); in test [9] it was -2.32. Also, the composite z-score in test [4] is 0.553 (inactive); in test [10] it was 0.0737.

With `O=C1O[C@@H](c2ccccc2)[C@@H](c2ccccc2)N2[C@@H](c3ccc(OCCO)cc3)[C@]3(C(=O)Nc4ccccc43)[C@@H](C(=O)N3CCN(c4ncccn4)CC3)[C@H]12`, the z-score was -0.18 in test [1]; 0.944 (inactive) in test [2]; -0.271 (inactive) in test [3]; 1.47 (inactive) in test [5]; 2.78 (inactive) in test [6]; 0.142 (inactive) in [7]. Besides, the z-score was 1.07 (inactive) in [8] and 0.652 in test [9]. Also, the results for the composite z-score in test [4] and in test [10] were -2.37 (inactive) and -0.227, respectively.

As to `CC(C)(C)OC(=O)CC[C@]1(C(N)=O)COC(c2ccc(OCCCO)cc2)=N1`, the z-score in test [1] was -0.722; in test [2], 0.0462 (inactive); in test [3], -1.43 (inactive); in test [5], 0.134 (inactive); in test [6] it was -0.788 (inactive); in [7] it was -0.34 (inactive). In addition, the values for the z-score in [8] and in [9] were 0.381 (inactive) and -0.751, respectively. Moreover, the composite z-score is 0.0996 (inactive) in [4] and 0.276 in test [10].

On to `N#Cc1ccc(NN2C(C(O)c3cccc4ccccc34)C=CC3C(=O)N(c4ccccc4)C(=O)C32)cc1` (stereo not given), for which the z-score was -0.707 in test [1]; 0.185 (inactive) in test [2]; -0.605 (inactive) in [3]; 0.487 (inactive) in test [5]; 0.806 (inactive) in test [6]; -0.586 (inactive) in [7]. The z-score in [8] was 0.434 (inactive); in test [9], -0.28. In addition, the figures for the composite z-score in test [4] and in test [10] were 0.199 (inactive) and 0.0791, respectively.

For `CC(CCN1CCc2nc(-c3ccccc3)c(-c3ccccc3)cc2C1)=NOC[C@@H](C)[C@H](OCc1ccccc1)C(C)C`, the z-score is -1.12 in [1]; -2.01 (inactive) in [2]; 0.504 (inactive) in test [3]; -0.315 (inactive) in test [5]; 0.0117 (inactive) in [6]; -1.23 (inactive) in [7]. Further, the figures for the z-score in [8] and in test [9] were -0.936 (inactive) and 0.64, respectively. In addition, the composite z-score was 0.928 (inactive) in [4] and -0.04 in [10].

As to `CCOC(=O)CCN1C(=O)[C@H]2[C@H]3[C@H](O)[C@H](O)CC(=NOC[C@@H](O)COCc4ccco4)[C@@H]3CC[C@H]2C1=O`, the z-score in [1] is -0.454; in test [2], 0.846 (inactive); in [3], -1.27 (inactive); in [5], -0.0121 (inactive); in test [6], 0.176 (inactive); in test [7], -0.153 (inactive). Besides, the z-score in test [8] was 0.324 (inactive); in test [9] it was -0.8. The values for the composite z-score in test [4] and in test [10] were 0.318 (inactive) and -0.124, respectively.

On to `O=C1[C@H]2[C@H]3[C@H](O)[C@H](O)CC(=NO[C@@H]4O[C@H](CO)[C@@H](O)[C@H](O)[C@H]4O)[C@H]3CC[C@H]2C(=O)N1C1CCCCC1`, for which the z-score in test [1] is 0.241; in test [2] it was 0.205 (inactive); in test [3] it was -0.655 (inactive); in test [5], -0.613 (inactive); in [6], -0.629 (inactive); in test [7], 0.411 (inactive). For the same compound, the z-score was 0.232 (inactive) in test [8] and -0.815 in test [9]. Further, the values for the composite z-score in test [4] and in [10] were 0.26 (inactive) and 0.155, respectively.

`O=C1NC(=O)C2C1C=CC(C(O)Cc1ccccc1)N2Nc1ccccn1` (stereo not given): the z-score was -0.507 in test [1]; 0.424 (inactive) in test [2]; -0.164 (inactive) in [3]; -0.118 (inactive) in test [5]; -0.979 (inactive) in test [6]; 0.374 (inactive) in [7]. The z-score in test [8] was 1.42 (inactive); in test [9], -0.448. Further, the composite z-score in [4] is 0.195 (inactive); in [10], -0.136.

For `Cn1cccc1C(O)C1C=CC2C(=O)NC(=O)C2N1Nc1ccccn1` (stereo not given), the z-score was -1.49 in test [1]; 0.784 (inactive) in [2]; -1.28 (inactive) in [3]; 0.543 (inactive) in test [5]; -0.0064 (inactive) in [6]; -0.512 (inactive) in [7]. In addition, the figures for the z-score in test [8] and in test [9] were -0.204 (inactive) and -0.868, respectively. In addition, the composite z-score is 1.21 (inactive) in test [4] and 0.203 in [10].

As for `COc1cccc([C@H]2Oc3ccc(OC)cc3C(=NOC(C)CN3CCCc4nc(C)c(C)cc43)[C@@H]2O)c1` (stereo not given in full), the z-score in [1] was -0.948; in test [2], -0.872 (inactive); in test [3] it was -0.944 (inactive); in test [5], -0.136 (inactive); in test [6] it was -0.168 (inactive); in test [7], -0.0128 (inactive). In addition, the z-score is -0.565 (inactive) in [8] and -0.948 in test [9]. For the same compound, the composite z-score in test [4] is 0.956 (inactive); in test [10] it was 0.271.

Regarding `O=C1[C@H]2[C@H]3[C@H](O)[C@H](O)CC(=NOCc4ccccc4)[C@@H]3CC[C@H]2C(=O)N1C1CCCCC1`, the z-score in test [1] was -0.116; in test [2] it was -3.16 (inactive); in test [3], -0.321 (inactive); in test [5], 1.29 (inactive); in [6], 0.594 (inactive); in test [7], -0.315 (inactive). The z-score in test [8] was -0.881 (inactive); in test [9], -0.456. Besides, the composite z-score in [4] was 0.35 (inactive); in test [10], -0.144.

Take `C=C(/C(=C/C[C@@H](OC(=O)c1ccncc1)c1ccc(OCCO)cc1)c1cnc2ccccc2c1)C(C)C`: the z-score in [1] is 0.384; in test [2], -18.5 (active); in test [3], -0.684 (inactive); in [5] it was -0.235 (inactive); in test [6], -22.1 (active); in [7], 0.872 (inactive). Further, the z-score in test [8] was 0.432 (inactive); in test [9] it was 0.206. The composite z-score is -10.5 (active) in test [4] and -0.0373 in test [10].
